Assay results: PubChem BioAssay AID651635 (National Center for Advancing Translational Sciences (NCATS), 2012)
Out of some 400,000 compounds screened, about 1,900 (0.47%) were called active. Where a call stands in place of a potency, no number is given. About 14% were inconclusive and are not listed. The sample holds actives, similar compounds and a random draw of the others, so the mix is not that of the screen. The call rests on the fitted dose curve; in most records, active means well fitted cell-killing curve with a large enough effect; inconclusive means small, poorly fitted or top-dose-only effect, or effect the other way; inactive means no such curve, though single readings can be large or run the other way.

Assay: Viability Counterscreen for Primary qHTS for Inhibitors of ATXN expression; further: nearly all actives have a fitted effect of over 40% in size
Details: S2 cells (HEK-293 line with an ATXN2-luciferase reporter) viability, CellTiter-Fluor protease fluorescence, 24 h; series mostly up to 56.7 µM
Excerpt: Spinocerebellar ataxia type 2 (SCA2) is a multisystem neurodegenerative disease caused by a dominantly-acting mutation leading to expansion of a polyQ domain in the ataxin-2 protein (ATXN2). SCA2 patients develop progressive ataxia and later lose function in other neuronal systems. Prominent parkinsonian signs develop in some patients. Similar to many neurodegenerative disorders, no symptomatic or disease-modifying treatments are known.
The primary objective of the proposed research is to identify compounds inhibiting ATXN2 expression and to test them for efficacy in SCA2 mouse models. To this end, we have developed a cell-based assay paired with an in vivo mouse model using identical luciferase expression constructs. This approach takes advantage of an ATXN2-luciferase transgene, with the luciferase gene flanked by the upstream and downstream portions of the ATXN2 gene. This primary assay was tested against the NIH Molecular Libraries Small Molecule Repository (MLSMR).
NIH Chemical Genomics Center [NCGC]
NIH Molecular Libraries Probe Centers Network [MLPCN]
Assay Submitter (PI): Daniel Scoles, University of Utah
PROTOCOL TABLE (as described by Inglese J, Shamu CE and Guy RK. 2007)
SEQUENCE No. (e.g., 1, 2, 3, etc.); […] (e.g., Cells, Incubation, Reagent, etc.); VALUE; DESCRIPTION.
1; Cells; 4 uL; white, solid bottom, 1536-well Greiner assay plate.
2; Incubation; 2 hr; 37 degree C in 5% humidified CO2.
3; Compounds; 23 nL; Kalypsis pintool (Wako USA) equipped with a 1536-well pin head.
4; Incubation; 24 hr; 37 degree C in 5% humidified CO2.
5; Reagent; 1 uL; Gly-Phe-7-Amino-4-trifluoromethylcoumarin.
6; Incubation; 30 min; 37 degree C in 5% humidified CO2.
7; Detection; Fluorescence; ViewLux plate reader (PerkinElmer).
8; Reagent; 3 uL; SteadyGlo luciferase solution (Promega).
9; Incubation; 5 min; room temperature.
10; Detection; Luminescence; ViewLux plate reader (PerkinElmer).
NOTES (numbers refer to Sequence numbers above)
1. S2 cells expressing ATXN2-luciferase reporter were suspended in phenol-red free DMEM and dispensed in assay plates using a Multidrop Combi dispenser (Thermo Fisher Scientific).
2. Assay plates were incubated. Evaporation was prevented by covering assay plates with metal lids containing holes to allow gas diffusion.
3. […] Vehicle-only plates, with DMSO being pin-transferred to columns 5-48, were inserted uniformly at the beginning and the end of each library to monitor and record any shifts in assay performance.
5. 125 uM Gly-Phe-7-Amino-4-trifluoromethylcoumarin (MP Biomedicals) working concentration was used at a final concentration of 25 uM.
7. To assess cell viability; the assay plates were read using the ViewLux high-throughput CCD imager (PerkinElmer), wherein single end-point fluorescence measurement was acquired (excitation 405/10; emission 540/25 nm).
8. Detection reagent SteadyGlo Luciferase (Promega) was added to the assay plate.
10. Luminescence is then measured on the ViewLux imager equipped with a clear emission filter using a 2 sec exposure. All screening operations were performed on a fully integrated robotic system (Kalypsys) containing one RX-130 and two RX-90 anthropomorphic robotic arms (Staubli).
Inglese J, Shamu CE and Guy RK, Reporting data from high throughput screening of small molecule libraries, Nature Chemical Biology, 2007, 3(8): 438-441. doi.org/10.1038/nchembio0807-438.
Potency means the concentration at half of the fitted maximal effect.

| Structure (SMILES) | Potency |
| --- | --- |
| CCOC(=O)Cc1cccc(-c2cc(CCCCCCc3ccc(O[C@H]4O[C@H](COC(C)=O)[C@@H](OC(C)=O)[C@H](OC(C)=O)[C@@H]4OC(C)=O)c(-c4cccc(CC(=O)OCC)c4)c3)ccc2O[C@H]2O[C@H](COC(C)=O)[C@@H](OC(C)=O)[C@H](OC(C)=O)[C@@H]2OC(C)=O)c1 | inactive |
| CCC1(C2CCN(C(=O)c3cccc(F)c3F)CC2)NC(=O)N(CCc2scnc2C)C1=O (stereo not given) | inactive |
| CCOC(=O)c1scc(-c2ccccc2)c1S(=O)(=O)Nc1ccccc1F | inactive |
| O=c1c(CN2CCOc3ccc(CN4CCC(Oc5cccnc5)CC4)cc3C2)coc2ccccc12 | 28.2 µM (active) |
| CN[C@@H]1[C@@H](O)[C@@H](O[C@@H]2[C@H](O)[C@H](O[C@H]3OC(CN)=CC[C@H]3N)[C@@H](N)C[C@H]2N)OCC1(C)O (stereo not given in full) | inactive |
| COc1ccc(C2=Nn3c(nnc3-c3ccccc3OC)SC2)cc1OC1CCCC1 | 15.8 µM (active) |
| Cc1ccc(CN2CC(N3CCC(Cc4ccccc4)CC3)CS2(=O)=O)cc1 (stereo not given) | inactive |
| O=C(CCN1Cc2ccccc2OC(c2ccccc2)C1)N[C@@H]1CS(=O)(=O)C[C@H]1O (stereo not given in full) | inactive |
| CC1=Nn2c(nnc2-c2ccccc2)SC1 | inactive |
| Oc1ccc2ccccc2c1N=Nc1nccs1 | 15.8 µM (active) |
| Cn1nc(-c2ccccc2)c2cc([N+](=O)[O-])ccc21 | inactive |
| O=C1NC[C@H](Cc2ccc(O)cc2)N(C[C@@H]2CCCN2C[C@H](Cc2ccccc2)N2C[C@H](Cc3ccccc3)N(CC3CCCCC3)C(=O)C2=O)C1=O | inactive |
| Cc1ccccc1-c1ccc2c(c1)O[C@@H](CN(C)Cc1ccc(C(=O)O)cc1)[C@@H](C)CN([C@H](C)CO)S2(=O)=O | inactive |
| CC(C)(C)C(=O)c1c(N)[nH]c(C(=O)c2ccccc2)c1-c1ccc(F)cc1 | inactive |
| CCc1ccc2c(c1)NC(=O)C2(C)Cc1ccc(OC(F)(F)F)cc1 (stereo not given) | 20 µM (active) |
| CCN1CCN(C(=O)N[C@@H](C(=O)N[C@@H]2C(=O)N3[C@@H]2SC(C)(C)[C@H]3C(=O)O)c2ccccc2)C(=O)C1=O | inactive |
| O=c1ccc2c(-c3ccccc3S(=O)(=O)O)c3ccc(O)c(O)c3oc-2c1O | 10 µM (active) |
| O=C(NC(c1ccc(Cl)cc1)c1cnccn1)C1CCN(Cc2ccc(Cl)cc2)CC1 (stereo not given) | inactive |
| COc1ccc(C(NC(=O)C2CCN(CCCc3ccccc3)CC2)c2cccs2)cc1 (stereo not given) | inactive |
| Cc1cc(-c2ccnc(-n3ncc(C(=O)NCCc4ccncc4)c3C)n2)c(C)s1 | inactive |
| Cc1nc2ccccc2nc(C)c1=NOCc1ccc(Cl)cc1Cl | inactive |
| Cc1csc(NC(=O)Nc2ccccc2[N+](=O)[O-])n1 | inactive |
| O=C(C(=O)N1CCOc2ccc(CN3CCN(Cc4ccccn4)CC3)cc2C1)c1ccccc1 | inactive |

| Structure (SMILES) | Potency |
| --- | --- |
| CC1(C(=O)NS(=O)(=O)c2ccc3ccccc3c2)CCN1C(=O)C1(c2ccc(Cl)cc2)CCC1 (stereo not given) | inactive |
| C#Cc1cc(N2CCN(C(=O)c3ccoc3)CC2)n2nc(-c3cccc(Cl)c3)cc2n1 | 15.8 µM (active) |
| COc1ccc(Cl)cc1N(CC(=O)N/N=C/c1ccc(OCC(N)=O)cc1)S(C)(=O)=O | inactive |
| CCOC(=O)c1c(-c2ccc(-c3ccccc3)cc2)csc1NC(=O)CCC(=O)O | inactive |
| COc1cccc(NC(=O)Nc2ccc(F)cc2)c1 | inactive |
| C=CCC[C@H](CCCCC)OC(=O)/C=C/[C@H](O)[C@@H](O)C[C@@H](O)CC=C | inactive |
| CCCOc1ccc(F)cc1-c1cc(C(=O)Nc2ccc(F)c(Cl)c2)[nH]n1 | inactive |
| O=C(CSCc1ccccc1)Nc1ccccc1 | inactive |
| CCCCc1c(-c2ccc(Br)cc2)ncn1CCc1ccccc1OC | 15.8 µM (active) |
| NCCCNC(=S)NCCCN(Cc1ccc(Cl)cc1)c1ccc(Br)cn1 | 35.5 µM (active) |
| NC(=O)CSc1oc(-c2cccs2)nc1S(=O)(=O)c1ccccc1 | inactive |
| O=C1/C(=C\c2ccc([N+](=O)[O-])cc2)CS(=O)(=O)C/C1=C/c1ccc([N+](=O)[O-])cc1 | 2.67 µM (active) |
| CCOC(=O)N1CCC(N2CCOc3ccc(CN4CCC(O)(c5cccnc5)CC4)cc3C2)CC1 | inactive |
| OCC1CCCN(c2nc3cc4c(cc3cc2CNCc2cccs2)OCO4)C1 (stereo not given) | inactive |
| CC(=O)N1Cc2cc(C(=O)NCc3cccc(F)c3)nc(-c3cccc(C4=CCCC4)c3)c2[C@H]1CCO | inactive |
| Cc1ccc(S(=O)(=O)c2nc(-c3cccs3)oc2NCc2cccnc2)cc1 | inactive |
| O=C(CSC1=NCCS1)Nc1nc(-c2ccccc2)cs1 | inactive |
| COc1ccc(CCNC(=O)c2ccc(-n3c(C)cc4c3CCCC4)cc2)cc1OC | inactive |
| COC(=O)/C=C(/C)N | inactive |
| NC(=O)C1(Nc2ccccc2Cl)CCCC1 | inactive |
| Cc1c(O)cc2c(c1C)O[C@](C)(CCC[C@H](C)CCC[C@H](C)CCCC(C)C)CC2 | inactive |
| CCOc1ccc(NS(=O)(=O)c2ccc(N)cc2)nn1 | inactive |
| CNC[C@H](CC1CCCCC1)NC[C@H](NCCC1CCCC1)[C@H](C)O | 17.8 µM (active) |

| Structure (SMILES) | Potency |
| --- | --- |
| COc1ccc(CCNc2ncnc3sc(C(=O)N4CCCC4)c(C)c23)cc1OC | inactive |
| CCOC(=O)Cc1ccc(NC(=O)Nc2c[nH]c(=O)[nH]c2=O)cc1 | inactive |
| CO[C@H]1[C@H](NC(=O)C(C)C)c2ccccc2C12CCN(Cc1cnc(N(C)C)s1)CC2 | inactive |
| COCC(=O)Nc1cc(C(=O)N2CCCC(c3ccccc3)CC2)c2c(c1)nc(-c1ccncc1)n2C (stereo not given) | inactive |
| O=C(Nc1ccncc1)c1ccccc1[N+](=O)[O-] | inactive |
| COc1ccc(COC[C@H](CC(C)C)N2CCN(C(=O)c3cccc(C(F)(F)F)c3)CCC2=O)cc1 | inactive |
| CC(Oc1ccccc1)C(=O)N[C@@H]1C(=O)N2[C@@H]1SC(C)(C)[C@@H]2C(=O)O (stereo not given in full) | inactive |
| CN(C)CCNC(=O)c1ccc(-c2cn3c(-c4ccc(Oc5ccccc5)cc4)cnc3cn2)cc1 | inactive |
| CCCCOc1ccc(CN2C(=O)C(=O)c3cc(Br)cc(C)c32)cc1OC | 25.1 µM (active) |
| CC(OC(=O)c1cccc(S(=O)(=O)N2CCOCC2)c1)C(=O)NCC1CCCCC1 (stereo not given) | inactive |
| COCc1cccc(-c2csc(C(O)c3ccc(F)cc3)n2)c1 (stereo not given) | inactive |
| CC(C)NC(=O)N1Cc2cc(C(=O)NCC(F)(F)F)nc(-c3cccc(-c4cc5ccccc5o4)c3)c2[C@@H]1CCO | inactive |
| Cc1ccc(CNC(=O)CSC2=Nc3ccccc3C3=NC(C)C(=O)N23)cc1 (stereo not given) | inactive |
| CC[C@H](C)CCCCC(=O)N[C@@H](CCN)C(=O)N[C@H](C(=O)N[C@@H](CCN)C(=O)N[C@H]1CCNC(=O)[C@@H]([C@H](C)O)NC(=O)[C@H](CCN)NC(=O)[C@H](CCN)NC(=O)[C@H](CC(C)C)NC(=O)[C@@H](CC(C)C)NC(=O)[C@H](CCN)NC1=O)[C@@H](C)O | inactive |
| Cc1nnc(C(=O)NC(C)(C)c2nc(C(=O)NCc3ccc(F)cc3)c(O)c(=O)n2C)o1 | inactive |
| CC(C)C(=O)NC(C)c1nnc2n1CCN(Cc1cccc3ncccc13)CC2 (stereo not given) | inactive |
| NC(N)=N/N=C/c1ccc(OCc2ccc(Cl)cc2Cl)cc1 | 35.5 µM (active) |
| C/C(=N\NC(=O)c1ccccc1F)c1ccccn1 | 7.94 µM (active) |
| O=C(/C=C/c1ccc(Cl)cc1)Nc1ccc(Br)cn1 | inactive |
| CC(=O)Nc1ccc(-c2csc(NC(=O)Nc3ccccc3)n2)cc1 | 15 µM (active) |
| COC(=O)c1c(OCc2ccc(F)cc2)cc(=O)n2c1CCN(Cc1ccc3cccnc3c1)CC2 | inactive |
| CC(C)C[C@H]1CNC(=O)C(=O)N1C[C@@H]1CCCN1C[C@H](Cc1ccccc1)N1C[C@H](CC(C)C)N(CC2CCCCCC2)C(=O)C1=O | inactive |
| Cc1ccccc1-c1csc(C(O)c2cccc(Cl)c2)n1 (stereo not given) | inactive |

| Structure (SMILES) | Potency |
| --- | --- |
| Cc1oc2ccc(O)c(CN3CCOCC3)c2c1C(=O)Nc1cccc(Cl)c1C | inactive |
| COc1ccccc1OCCNCC(O)COc1cccc2[nH]c3ccccc3c12 (stereo not given) | 28.2 µM (active) |
| COC(=O)c1ccccc1C(=O)NCc1nc(N2CCCC2)c2cccc(C)c2n1 | inactive |
| Cc1ccc(-c2cnc(C(O)c3cc(Cl)cc(Cl)c3)[nH]2)cc1 (stereo not given) | inactive |
| CC(=O)c1ccc(Nc2nc(C(N)c3ccccc3)cs2)cc1 (stereo not given) | inactive |
| O=C(CN1C(=O)COc2ccc(S(=O)(=O)N3CCCCCC3)cc21)N1CCN(c2cccc(C(F)(F)F)c2)CC1 | inactive |
| COc1ccccc1NC(=O)c1oc2ccccc2c1NC(=O)COc1ccccc1OC | inactive |
| NC(=O)CSC1=Nc2ccccc2C2=NC(CCC(=O)NCc3ccc(F)cc3)C(=O)N12 (stereo not given) | inactive |
| COc1ccccc1-c1ccnc(-n2ncc(C(=O)NCCCN3CCOCC3)c2C)n1 | inactive |
| COc1ccc(C2(Nc3cccc(F)c3)C(=O)c3ccccc3C2=O)cc1 | inactive |
| COc1ccc(CS(=O)/C(Cl)=C(/Cl)C(=O)Nc2ccc(OC)nc2)cc1 (stereo not given) | 1.89 µM (active) |
| CN1CCN(c2nc3c(c(=O)[nH]c(=O)n3C)n2Cc2cccc3ccccc23)CC1 | inactive |
| Oc1ccc(Br)cc1/C=N/Nc1ccccn1 | 0.251 µM (active) |
| CN1CCN(c2ccc(NC(=O)c3cc(Cl)c4c(c3)OCCO4)cc2)CC1 | inactive |
| CO[C@H]1[C@@H](O)[C@H](N)[C@@H](O[C@H]2O[C@H]([C@H](C)N)CC[C@H]2N)[C@H](O)[C@@H]1N(C)C(=O)CN | inactive |
| O=C1NC(=O)C2C1C(c1ccc([N+](=O)[O-])cc1)=NN2Cc1ccccc1 (stereo not given) | inactive |
| CC(OC(=O)c1ccc([N+](=O)[O-])cc1)C(=O)NCC1CCCCC1 (stereo not given) | inactive |
| CC(C)(C)S(=O)N1Cc2cc(C(=O)NCCCN3CCOCC3)nc(-c3cccc(-c4cc5ccccc5o4)c3)c2[C@H]1CCO (stereo not given in full) | inactive |
| CC(C)c1cccc(C(C)C)c1Nc1cn[nH]c1 | inactive |
| Cc1cc(C)c2oc(C(=O)Nc3ccc(S(=O)(=O)N4CCCCCC4)cc3)cc(=O)c2c1 | inactive |
| Cc1ccc(-c2csc(NC3OC(=O)c4ccccc43)n2)cc1 (stereo not given) | 25.1 µM (active) |
